Laboratory results reported in the OligoGym collection.

biological target: FZD1; assay: pooled miR-30 sensor sort-seq; sequence = guide strand; conditions: shRNA
Further: reference of the scale not given here.

Point of comparison: TTGAGGGTCTTGCCGGACCAGA, sensor-assay potency score (higher = more potent) -1.52. Against it:
- TACAGCACGCTGAAGACGCCAA — higher, -0.38
- TTTGCTGTTGGTGAGCCTCGTG — higher, -0.218
- TAGAACTTCCTCCAGGAGTTGA — higher, -0.794

biological target: FZD4; assay: as above; conditions: shRNA

Point of comparison: TACAGTACTGAGAACACCCCAA, sensor-assay potency score (higher = more potent) 0.428. Against it:
- TTTGCTATCTGAAAGACCCAGT — lower, 0.327
- TTGGTTTCCAACATAGCACAAG — lower, -0.766
- TCAGTCTTTCTAACTTGTCTGT — lower, -0.388
- TATTATAGCACATACTGAGAAA — lower, -1.2
- TTTTAGTAGAATTTCCTCCAAA — lower, -0.591
- AACTTGTCTGTCTTTGTCCCAT — lower, 0.289
- TAACAGGCAATCACACACGTTG — lower, -0.53
- TATCAGTGAACTCCTTGGCTGA — lower, -0.901
- TCTTTCTAACTTGTCTGTCTTT — lower, -0.962
- TTGACTGAAAGACACATGCCGC — lower, -0.778

biological target: FZD5; assay: as above; conditions: shRNA

Point of comparison: TAGGAAGAAGCGCAGGTCCGGC, sensor-assay potency score (higher = more potent) -0.902. Against it:
- TACTTGAGCATGAGCACCCAGT — lower, -0.921
- TTCTCCAGCTTGTCCGTCTTGG — higher, -0.54
- TAGCAGGCCACCACAATGCTGG — higher, -0.787
- TTGATGACGCTGCGGATGCGGA — lower, -1.12
- TAGAGCAGCGTGAAGATGCCGA — higher, 0.0125
- TTCCATGTCGATGAGGAAGGTG — higher, -0.703
- TCTCGCGGTAGTGCTGCTCGTA — lower, -1.3
- TAGAGCATAGGAAGAAGCGCAG — higher, -0.267
- TCCATGTCGATGAGGAAGGTGG — lower, -1.25
- AGGAGCAGCAGCAACAGCGAGG — lower, -2.13
- TCCAGCTTGTCCGTCTTGGTGC — lower, -1.11

biological target: FZD8; assay: as above; conditions: shRNA

Point of comparison: TTATATCTGTTCTTACAGGGGT, sensor-assay potency score (higher = more potent) -0.138. Against it:
- TGTAGGTGTAGTTGTAGCCGAT — lower, -0.983
- TTGATGACCGAGCGGATGCGGA — lower, -1.04
- TATCATGCTAATAGCAATCAAC — lower, -0.951
- TATATCTGTTCTTACAGGGGTA — lower, -0.151
- TTTACTTAAGGCATTTGCCTGG — higher, 0.501
- TTGTAGTCCATGCACAGCGTGT — lower, -1.01
- ATAATTAAGACATTTCTTGTTT — higher, 0.00747
- TGTTGCTTGATGACCGAGCGGA — lower, -0.353
- TTCTTGTAGTCCTCTAGGCAGA — lower, -1.02
- TACTTGAGCATGAAGACGGCGT — higher, 0.273
- TAAGACACGGAGCTCGCCGTGC — lower, -0.78
